Measured values published in the supplement of paper PMC11417369.
± gives the standard deviation of the averaged measurements. Whole data set: some 25,000 sequences, median “ln(normalized median fluorescence intensity)” near 8.9, cut for the highest 2% near 10. The sample as a whole holds a higher share of the highest values than the screen did.

tested on: PfAP2-LT AP2 domain (GST-tagged); test: gcPBM binding intensity (ln(normalized median fluorescence intensity)); higher = stronger DNA binding
How it was run: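 An Agilent 4 × 180k array carrying primer-extended double-stranded 36-bp intergenic genomic probes and negative controls received GST-tagged P. falciparum DNA-binding domains expressed in E. coli, about 25 μg on average, for 1 h. The binding buffer contained 1× PBS, 1% milk, 0.2 mg/ml BSA, 0.5% salmon testes DNA and 0.03% Triton X-100. Binding intensity is the top Masliner-normalised natural-log median intensity across replicate spots of either probe orientation, read after Alexa488 anti-GST antibody staining and a 488 nm scan.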

Row | Sequence | gcPBM binding intensity (ln)
1 | ATAGCTTTTATTTAAAGTACAAAAAGGATGTTGAAA [XGTACX_site3810] | 8.46 ± 0.44
2 | AATATAAATAAAAACACACACACACCGATATATATA [CACACA_site5283] | 10.2 ± 0.11
3 | ATATTTATATATATCATACACACTAATATGTATATT [CACACA_site3409] | 8.95 ± 0.42
4 | AACATATTAATGTACACACACCCACGCACAAACAAA [CACACA_site7320] | 9.765 ± 0.092
5 | AATATTTTAATGCACACACACAAAAAAAAAAAAAAA [CACACA_site7374] | 9.18 ± 0.33
6 | AAAAAAAAAAAAAACACACACATATATATAATATAT [CACACA_site3172] | 9.37 ± 0.41
7 | AACATATATAATATTTGTACTTATATACAAAATATG [XGTACX_site7502] | 8.64 ± 0.4
8 | ACCATACATACATACACACACACACGCATATTTATA [CACACA_site7386] | 10.1 ± 0.29
9 | AAAAAATAAATAAATAGTACTTTAAAAGAAAAAAAA [XGTACX_site5051] | 8.55 ± 0.51
10 | AAAACAATATACTGTAGTACTGATGATATATATATA [XGTACX_site7798] | 9.01 ± 0.38
11 | TATAAATAAAAACACACACACATATATATATATATA [CACACA_site2319] | 9.88 ± 0.12
12 | AAATTTTCACTTCAAAAACACACGTATTTTTTTCCT [CACACA_site3813] | 8.8 ± 0.47
13 | AACATACATAAACACACACACACACCCACAGAGACA [CACACA_site4430] | 10.29 ± 0.035
14 | CAATCAAAGAAACACACACACACCTAAACATAAAAG [CACACA_site2756] | 10.2 ± 0.33
15 | TACATATACATATACACACACACACCCAAATAAATA [CACACA_site1344] | 10.04 ± 0.05
16 | ATAAAATTATATACTCGTACACAAAAAAAAAAAATA [XGTACX_site6035] | 8.77 ± 0.47
17 | CAAACAAATTGTGAAACACACATATATATATATATA [CACACA_site2001] | 9.81 ± 0.057
18 | TACAATAAGGATAAGTGTACATATGTGCATACATAT [XGTACX_site7188] | 8.96 ± 0.35
19 | TACTTGTTATTAACATGTACAAAAAAAAAAAAAATT [XGTACX_site1338] | 8.46 ± 0.42
20 | ACAGTTTGTCTGAGTAGTACATAAATACTTGAAAGG [XGTACX_site7792] | 8.79 ± 0.45
21 | GTTACACCAACAAACACACACACACCGACACCCAAA [CACACA_site5361] | 10.1 ± 0.17
22 | AAATGGAAAAGGTGTACACAAAAAAAAGGGAAAAGC [CACACA_site5331] | 9.37 ± 0.5
23 | CCCGAACAAACAAATAAACACACAAAAAAAAATATA [CACACA_site8540] | 9.15 ± 0.47
24 | GTAAGAAACAGACACACACACATATATATATATATA [CACACA_site794] | 10.21 ± 0.064
25 | AAAATAAAATAAAACACAAAAAAATAAAACAAAATA [CACACA_negctrl_site16] | 8.87 ± 0.49

Row | Sequence | gcPBM binding intensity (ln)
26 | ATTTGTTATATATTCTTTTATGTTAATAATTCGAAT [CACACA_negctrl_site378] | 8.7 ± 0.45
27 | TACATATATATATACACACATACATATATATACGCA [CACACA_site792] | 9.11 ± 0.28
28 | AAAATACACAGACACACACACATATAAATAAATATT [CACACA_site7871] | 9.79 ± 0.19
29 | ATAAAAGATTTATACATACACACATATTATATTCAC [CACACA_site3714] | 9.02 ± 0.42
30 | AAAAAAAAAAAAAAAAAAAAAAAAATATATATATAT [CACACA_negctrl_site436] | 9.25 ± 0.27
31 | AAAAAAAAAAAAAACACACACACACCCATACAAAAT [CACACA_site1446] | 10.12 ± 0.064
32 | AAAAAAAGGTAAAATTGTACATACGCACAAAAATAT [XGTACX_site2887] | 9 ± 0.51
33 | TGTAAATTTGGCATCACACATAAATAAACATATAAA [CACACA_site4497] | 8.77 ± 0.45
34 | AAAACAGACAAACACACACACACATATATATATATA [CACACA_site3393] | 10.37 ± 0.071
35 | ATGCAAATGTGCATCACACACACTAATGGGTATGTA [CACACA_site2893] | 9.41 ± 0.31
36 | AACAAAAATGAAAAAACACACATAACATATATAAAT [CACACA_site740] | 9.27 ± 0.41
37 | TACATAAAATATATCACACATATAATATATATATAT [CACACA_site5834] | 8.86 ± 0.35
38 | AAAAAAAAATTAAAAACACACATATAAATAAATATA [CACACA_site6845] | 8.76 ± 0.54
39 | ATATATATATGAATCACACACAAAAAATATAGAGAT [CACACA_site3913] | 9.51 ± 0.41
40 | ATCAAGCACGAACACACACACACACGCACGCCCACA [CACACA_site6308] | 10.3 ± 0.3
41 | GATGATACAAAGTAATGTACATAAATACACATATTG [XGTACX_site3177] | 9.03 ± 0.44
42 | AAAACAAACCCATTTACACACATAAATAAATCAATT [CACACA_site6126] | 9.38 ± 0.3
43 | TAAAAAATATTATATACACACAGTATAAAAAAAAAT [CACACA_site4012] | 8.95 ± 0.49
44 | AAAATTTATAGTATGGTGCATAAAAATATATATATA | 8.82 ± 0.46
45 | AAAAAAATTAAACACACACACACATATATATATATA [CACACA_site4718] | 10.1 ± 0.27
46 | AGAAAGAAAGAATACACACACACATATATATATATC [CACACA_site3744] | 9.95 ± 0.3
47 | CATACATACAAACACACACACATATATATATATATA [CACACA_site43] | 10.16 ± 0.042
48 | CATAAAAATATTAATAAACACACAATCAGATATTGA [CACACA_site9032] | 8.87 ± 0.45
49 | AACTCACGAGGACACACACACATATATATATATATA [CACACA_site4711] | 10.38 ± 0.035
50 | ATAATATGAAAACACACACACACACCCAAAAAAAAA [CACACA_site2011] | 10.1 ± 0.15

Row | Sequence | gcPBM binding intensity (ln)
51 | GTAAATACACATATGTGTACATATATATATATATAT [XGTACX_site3696] | 9.67 ± 0.31
52 | AAAAAAAAAAAACACACACACACAAATATATAAAAA [CACACA_site1171] | 9.77 ± 0.31
53 | TATACACGCGGACACACACACACACGCAAAAAAAAA [CACACA_site6377] | 10 ± 0.23
54 | CACAGATAAATTAACACACACACACCCATATATATA [CACACA_site3960] | 10.05 ± 0.071
55 | AATAATAACAAATGAACACACATATATATGAGCAAA [CACACA_site2121] | 9.13 ± 0.41
56 | ATATAATAAAATGACACACGCATATATATATATATA [CACACA_site2789] | 9.955 ± 0.021
57 | TGTGAATATATCTTTAAAAAGGATAAATAATAATTT [CACACA_negctrl_site507] | 8.47 ± 0.52
58 | ATGCAAACTAAAAGACGTACAGAAAAGTATCATACT [XGTACX_site8766] | 9.02 ± 0.42
59 | TATATATATATATATGTGCACATTTATTGCCTTTGC | 10.11 ± 0.071
60 | AAATAAAAAAAATAAAAGCAATCATAATAAAAATCT [CACACA_negctrl_site161] | 8.79 ± 0.46
61 | TTTGAATACTGAATGGTGCAAATTGTTCTCCCCATG | 8.67 ± 0.57
62 | TACATTTTATGCATTTGTACACAAATAAATAAATAA [XGTACX_site2652] | 8.49 ± 0.42
63 | GATATGATTAACTTATGTTATTCTTGATGATTACGT [CACACA_negctrl_site354] | 8.86 ± 0.38
64 | TTCATTTTTTAAGCATCACACACGAAAGAACAAAGT [CACACA_site1122] | 8.98 ± 0.33
65 | CTTACATATTACATATGTACATATACACCTTATGTC [XGTACX_site4679] | 9.19 ± 0.41
66 | AATAATTGTTAAAGCTGTACAATACTTATATAAGAA [XGTACX_site5729] | 8.77 ± 0.45
67 | AGATAAAAAAAGTACACACACACATATATATATATA [CACACA_site3072] | 10.02 ± 0.014
68 | TAAACACCCATACATACACACATACATACACCCATA [CACACA_site5125] | 9.63 ± 0.18
69 | TTTTTTTTTTTTTTTACACACTATAGGGAAAAAAAA [CACACA_site1916] | 8.21 ± 0.37
70 | TACAGATATAAACACACACACATATATATATATATA [CACACA_site4846] | 10.05 ± 0.092
71 | TCTTTTTCTTGACGAGTGCAAAAATTGTGTTTGAAA | 8.48 ± 0.35
72 | TTATATATACCATAATGTACTCTATTATATAAAAAA [XGTACX_site7464] | 8.41 ± 0.4
73 | TGAATAAATATATATACACACATATATGTATATATT [CACACA_site1642] | 8.95 ± 0.37
74 | CATACACCCATACATACACACATACAGATATATATA [CACACA_site5123] | 9.29 ± 0.33
75 | ATATATATATATATATGTACTCATATTTTATTATTT [XGTACX_site898] | 9.665 ± 0.078

Row | Sequence | gcPBM binding intensity (ln)
76 | TAAATTAAAAAAAATACACACACACCGACACATATA [CACACA_site9084] | 9.84 ± 0.26
77 | TTAATGTAGAGAAAATGTACATTTTATTAAAACAAT [XGTACX_site6376] | 8.76 ± 0.47
78 | TTGCCATTAATTTATACACACACATTTTAATTTTTT [CACACA_site8150] | 9.16 ± 0.39
79 | CACGCGCACGAACACACACACACACGCATATAAATA [CACACA_site7103] | 9.86 ± 0.33
80 | AATTTTTTTTTTTTTTTTTTTTATATATGTGTGTGT [XGTACX_negctrl_site129] | 9.32 ± 0.42
81 | CAAACCCACCAACACACACACACAAAAATGATTAAA [CACACA_site2432] | 9.88 ± 0.3
82 | ATATATATATAAATATAAATATATATATATATATAT [CACACA_negctrl_site1685] | 9.02 ± 0.23
83 | AATGAAATAAATAAGGGTACACATAAATATATATAT [XGTACX_site7006] | 9.04 ± 0.43
84 | CAAAGACACAAACACACACACACATACATACATACA [CACACA_site453] | 10.3 ± 0.42
85 | AAAAAAAAATTAAAAACACACATATATATATATATA [CACACA_site1580] | 9.73 ± 0.014
86 | AAAAAAAAAACATACACACACATATATATATATATG [CACACA_site1586] | 9.46 ± 0.3
87 | TGGAACCTTTAAAATACACACCCAAATCCTTTGAAA [CACACA_site7671] | 8.69 ± 0.35
88 | AAAAAAAACGGACACACACACATAAATATATATAAA [CACACA_site4260] | 9.86 ± 0.34
89 | ATCATAATTTATTATACACACAATACGTGACCTATT [CACACA_site6977] | 9.24 ± 0.47
90 | ATATTATTTTAAAGTACACACATATATTAATATATA [CACACA_site2315] | 8.76 ± 0.38
91 | AATAGAATAATCCTTACACACACACGCGCACGAATA [CACACA_site6365] | 9.78 ± 0.31
92 | TTTTTTTTTTTTTGATGTACTTATTTAATAAGATAT [XGTACX_site376] | 8.38 ± 0.47
93 | CAAAGGGAAATTAACACACACATATTTATATTTATA [CACACA_site7202] | 9.2 ± 0.47
94 | CAAAAGAAGGTAAACACACACACACCCATACAAAAA [CACACA_site3765] | 10.1 ± 0.43
95 | TATAGATACAGATACACACACACACCGACATATATA [CACACA_site5832] | 10 ± 0.22
96 | TTATAAAAAGAACAATTAAAAAAAAATAAAATAAAA [XGTACX_negctrl_site398] | 8.4 ± 0.63
97 | TAAATAAAAAGACACACACACATATTTATATTTATA [CACACA_site7135] | 9.7 ± 0.19
98 | AGGATATGCAGACACACACACATATATATATATATA [CACACA_site2201] | 10.3 ± 0.23
